Records with an inconclusive call do not appear. Values without a mark were called inactive. Calls of active or inactive are those of the source. Calls come from the whole dose curve; as a rule, active = well fitted curve in the direction sought with a large enough effect in the repeat runs; inconclusive = weak or mixed curves; inactive = no such curve, though single readings can be large; an effect the other way counts as inactive or inconclusive. Where a SMILES comes first, the peptide text is derived from it.
These compounds were tested against Cytochrome P450 2D6 (Homo sapiens) (UniProt P10635) (assay: Cytochrome P450 family 2 subfamily D member 6 (CYP2D6) small molecule antagonists: luciferase biochemical (cell-free) qHTS assay (AID 1645840)). Conditions: P450-Glo CYP2D6 enzyme, luciferin luminescence, 1 h; series mostly up to 57.4 µM; activity change, negative = inhibition: at the top concentration.
Cytochrome P450 2D6 (Homo sapiens), sequence (P10635 whole entry, looked up): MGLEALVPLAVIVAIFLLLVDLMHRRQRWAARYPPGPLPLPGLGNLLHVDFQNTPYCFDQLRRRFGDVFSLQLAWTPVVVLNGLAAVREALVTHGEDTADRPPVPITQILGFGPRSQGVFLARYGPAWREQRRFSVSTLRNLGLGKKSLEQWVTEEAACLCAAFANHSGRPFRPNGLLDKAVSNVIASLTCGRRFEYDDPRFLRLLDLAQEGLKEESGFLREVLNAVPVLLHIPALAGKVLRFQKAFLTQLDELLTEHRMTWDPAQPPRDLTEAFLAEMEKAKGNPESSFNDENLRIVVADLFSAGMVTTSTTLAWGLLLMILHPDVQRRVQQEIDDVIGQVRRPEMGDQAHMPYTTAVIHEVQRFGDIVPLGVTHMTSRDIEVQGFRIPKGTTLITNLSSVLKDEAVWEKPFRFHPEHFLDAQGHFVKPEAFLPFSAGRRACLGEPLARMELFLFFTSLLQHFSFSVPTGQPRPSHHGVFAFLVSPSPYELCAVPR
In short: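 P450-Glo CYP2D6 system: proluciferin substrate converted by enzyme to luciferin, read by luminescence proportional to activity. Enzyme-substrate mix with compound 10 min at room temperature, then NADPH regeneration 1 h before detection reagent.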
With `CC(NCCC(c1ccccc1)c1ccccc1)c1ccccc1` (stereo not given) the Potency was 0.0871 µM (active).
`CC(C)C(=O)Nc1cccc(C(F)(F)F)c1` was tested, and the “activity change, negative = inhibition” value was -17.8%.
`CC(C)(C)NCC(O)COc1ccccc1OCC1CCCO1` (stereo not given) was tested, and the Potency was 6.17 µM (active).
In the case of `COC(=O)CCCCC(CCSS/C(CCO)=C(\C)N(C=O)Cc1cnc(C)nc1N)SC(C)=O` (stereo not given), the “activity change, negative = inhibition” value is reported as 6.83%.
With `CCN(CC)CC(=O)Nc1c(C)cccc1C(=O)OC` the “activity change, negative = inhibition” value was 1.05%.
`Cc1cccc(N(C)C(=S)Oc2ccc3c(c2)C2CCC3C2)c1` (stereo not given) was tested, and the “activity change, negative = inhibition” value was -1.48%.
In the case of `CC(C(O)c1ccccc1)N(C)CCOC(c1ccccc1)c1ccccc1` (stereo not given), the Potency is reported as 0.0309 µM (active).
In the case of `COC(=O)c1c(Cl)c(Cl)c(C(=O)OC)c(Cl)c1Cl`, the “activity change, negative = inhibition” value is reported as -2.84% [at 115 µM].
For `COC(=O)c1cc(Cl)ccc1OC`, the “activity change, negative = inhibition” value was 11.9%.
For `CCCCN(CCN(CCCC)C(=O)N1CCOCC1)C(=O)N1CCOCC1`, the “activity change, negative = inhibition” value was 5.17%.
In the case of `CC(CC(C#N)(c1ccccc1)C(C)C)N(C)C` (stereo not given), the Potency is reported as 8.71 µM (active).
With `Nc1ccc([N+](=O)[O-])c(C(F)(F)F)c1` the “activity change, negative = inhibition” value was 3.27%.
With `COC(=O)c1cc(S(N)(=O)=O)ccc1OC` the “activity change, negative = inhibition” value was -0.292%.
With `Oc1ccccc1-c1nnco1` the “activity change, negative = inhibition” value was 3.16%.
In the case of `O=C(O)c1cn(C2CC2)c2cc(Cl)c(F)cc2c1=O`, the “activity change, negative = inhibition” value is reported as -3.46%.
`OC[C@]1(O)OC[C@@H](O)[C@H](O)[C@@H]1O` was tested, and the “activity change, negative = inhibition” value was -1.13%.
For `C[C@@H](C1=C(CCN(C)C)Cc2ccccc21)c1ccccn1`, the Potency was 11 µM (active).
In the case of `O=C(CCCl)NCc1ccccc1`, the “activity change, negative = inhibition” value is reported as 5.12%.
In the case of `C/C(=N\O)[C@@H](C)NCC(C)(C)CN[C@H](C)/C(C)=N/O`, the “activity change, negative = inhibition” value is reported as -15.6%.
For `Nc1nc(=O)n([C@@H]2O[C@H](CO)[C@@H](O)[C@@H]2F)cc1I`, the “activity change, negative = inhibition” value was 2.79%.
For `CC(C)NC(=O)c1ccc(C=O)cc1`, the “activity change, negative = inhibition” value was 4.84%.
In the case of `Cc1ccc(Cl)c(OCC(O)CNC(C)(C)C)c1` (stereo not given), the Potency is reported as 1.74 µM (active).
With `CC(=O)N[C@@H](CO)C(=O)N[C@@H](CC(=O)O)C(=O)N[C@@H](CCCCN)C(=O)N1CCC[C@H]1C(=O)O` (Ac-SDKP-OH) the “activity change, negative = inhibition” value was 1.7%.
With `OC1(c2ccccc2)CCNCC1` the Potency was 27.5 µM (active).
In the case of `CCCCNc1ccc(C(=O)OCCN(CC)CC)cc1`, the Potency is reported as 3.47 µM (active).
With `Cc1cnc(NS(=O)(=O)c2ccc(N)cc2)nc1` the “activity change, negative = inhibition” value was -2.23%.
In the case of `N#Cc1cc(NC(=O)C(=O)O)c(Cl)c(NC(=O)C(=O)O)c1`, the “activity change, negative = inhibition” value is reported as 1.75%.
With `O=C(NO)c1ccccc1` the “activity change, negative = inhibition” value was 5.26% [at 115 µM].
`CO/N=C(\C(=O)O)c1csc(NC(=O)CCl)n1` was tested, and the “activity change, negative = inhibition” value was 7.37%.
In the case of `C#Cc1ccc(-c2ccccc2F)cc1`, the Potency is reported as 15.1 µM (active).
`Cc1cccc(C)c1NC(=O)c1cc(S(N)(=O)=O)c(Cl)cc1O` was tested, and the “activity change, negative = inhibition” value was 9.61%.
In the case of `CN(C)CCCOC1(Cc2ccccc2)CCCCCC1`, the Potency is reported as 2.19 µM (active).
With `Nc1ccc2c(c1)CN1C(=O)c3ccccc3C1=N2` the Potency was 1.69 µM (active).
For `O=C(O)c1ccccc1Nc1cc(Cl)ccc1C(=O)O`, the “activity change, negative = inhibition” value was 7.42% [at 23.9 µM].
With `CC1(C)S[C@@H]2[C@H](NC(=O)C(c3ccccc3)S(=O)(=O)O)C(=O)N2[C@H]1C(=O)O` (stereo not given in full) the “activity change, negative = inhibition” value was -19.8%.
With `O=C(O)Cn1cnnn1` the “activity change, negative = inhibition” value was 3.35%.
`CCOC(=O)O[C@]1(C(=O)OCCl)CC[C@H]2[C@@H]3CCC4=CC(=O)C=C[C@]4(C)[C@H]3[C@@H](O)C[C@@]21C` was tested, and the “activity change, negative = inhibition” value was -20.7%.
For `O=C(CCCl)NCCc1ccccc1`, the “activity change, negative = inhibition” value was -15.7%.
With `CC[N+](CC)(CC)CCOC(=O)C(C1CCCC1)C1CCCC1` the Potency was 3.09 µM (active).
In the case of `CCOC(=O)c1ccc(O)c(O)c1`, the “activity change, negative = inhibition” value is reported as 8.56%.

These compounds were tested against Cytochrome P450 2C9 (Homo sapiens) (UniProt P11712) (assay: Cytochrome P450 family 2 subfamily C member 9 (CYP2C9) small molecule antagonists: luciferase biochemical (cell-free) qHTS assay (AID 1645842)). Conditions: P450-Glo CYP2C9 enzyme assay, luciferin luminescence; series mostly up to 57.4 µM; activity change, negative = inhibition: at the top concentration.
Cytochrome P450 2C9 (Homo sapiens), sequence (P11712 whole entry, looked up): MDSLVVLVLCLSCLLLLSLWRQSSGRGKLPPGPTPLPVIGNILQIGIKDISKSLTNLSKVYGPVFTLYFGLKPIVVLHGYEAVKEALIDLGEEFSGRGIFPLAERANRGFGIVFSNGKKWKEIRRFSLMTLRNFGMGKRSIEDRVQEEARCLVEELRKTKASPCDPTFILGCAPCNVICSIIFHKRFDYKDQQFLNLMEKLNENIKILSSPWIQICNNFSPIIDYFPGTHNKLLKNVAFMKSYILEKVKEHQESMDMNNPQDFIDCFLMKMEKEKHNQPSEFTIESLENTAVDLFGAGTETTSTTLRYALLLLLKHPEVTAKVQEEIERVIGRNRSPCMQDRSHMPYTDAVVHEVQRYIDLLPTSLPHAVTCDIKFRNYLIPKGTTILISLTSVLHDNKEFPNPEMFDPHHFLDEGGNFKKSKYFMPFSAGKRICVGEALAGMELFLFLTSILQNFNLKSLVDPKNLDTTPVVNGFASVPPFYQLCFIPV
In short: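 P450-Glo CYP2C9 system: proluciferin substrate with enzyme in mix containing 0.4% BSA, 10 min at room temperature, then NADPH regeneration solution added and incubated 1 h at 37C. Detection reagent stopped reaction; luminescence read after 20 min as RLU.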
With `CC(NCCC(c1ccccc1)c1ccccc1)c1ccccc1` (stereo not given) the Potency was 13.8 µM (active).
With `CC(C)C(=O)Nc1cccc(C(F)(F)F)c1` the “activity change, negative = inhibition” value was 4.62%.
`CC(C)(C)NCC(O)COc1ccccc1OCC1CCCO1` (stereo not given) was tested, and the “activity change, negative = inhibition” value was -8.45%.
In the case of `COC(=O)CCCCC(CCSS/C(CCO)=C(\C)N(C=O)Cc1cnc(C)nc1N)SC(C)=O` (stereo not given), the “activity change, negative = inhibition” value is reported as -8.25%.
For `CCN(CC)CC(=O)Nc1c(C)cccc1C(=O)OC`, the “activity change, negative = inhibition” value was 10.6%.
In the case of `Cc1cccc(N(C)C(=S)Oc2ccc3c(c2)C2CCC3C2)c1` (stereo not given), the Potency is reported as 7.76 µM (active).
With `CC(C(O)c1ccccc1)N(C)CCOC(c1ccccc1)c1ccccc1` (stereo not given) the Potency was 13.8 µM (active).
In the case of `COC(=O)c1c(Cl)c(Cl)c(C(=O)OC)c(Cl)c1Cl`, the “activity change, negative = inhibition” value is reported as 0.302% [at 115 µM].
For `COC(=O)c1cc(Cl)ccc1OC`, the “activity change, negative = inhibition” value was 11.6%.
For `CCCCN(CCN(CCCC)C(=O)N1CCOCC1)C(=O)N1CCOCC1`, the “activity change, negative = inhibition” value was -1.07%.
In the case of `CC(CC(C#N)(c1ccccc1)C(C)C)N(C)C` (stereo not given), the “activity change, negative = inhibition” value is reported as 2.13%.
For `Nc1ccc([N+](=O)[O-])c(C(F)(F)F)c1`, the “activity change, negative = inhibition” value was -12.9%.
With `COC(=O)c1cc(S(N)(=O)=O)ccc1OC` the “activity change, negative = inhibition” value was 77.6%.
In the case of `Oc1ccccc1-c1nnco1`, the “activity change, negative = inhibition” value is reported as 15.1%.
With `O=C(O)c1cn(C2CC2)c2cc(Cl)c(F)cc2c1=O` the “activity change, negative = inhibition” value was 14.1%.
With `OC[C@]1(O)OC[C@@H](O)[C@H](O)[C@@H]1O` the “activity change, negative = inhibition” value was 11.6%.
For `C[C@@H](C1=C(CCN(C)C)Cc2ccccc21)c1ccccn1`, the “activity change, negative = inhibition” value was -0.511%.
`O=C(CCCl)NCc1ccccc1` was tested, and the “activity change, negative = inhibition” value was 13.9%.
For `C/C(=N\O)[C@@H](C)NCC(C)(C)CN[C@H](C)/C(C)=N/O`, the “activity change, negative = inhibition” value was -11.8%.
With `Nc1nc(=O)n([C@@H]2O[C@H](CO)[C@@H](O)[C@@H]2F)cc1I` the “activity change, negative = inhibition” value was 11.2%.
`CC(C)NC(=O)c1ccc(C=O)cc1` was tested, and the “activity change, negative = inhibition” value was 13.1%.
`Cc1ccc(Cl)c(OCC(O)CNC(C)(C)C)c1` (stereo not given) was tested, and the “activity change, negative = inhibition” value was 2.77%.
`CC(=O)N[C@@H](CO)C(=O)N[C@@H](CC(=O)O)C(=O)N[C@@H](CCCCN)C(=O)N1CCC[C@H]1C(=O)O` (Ac-SDKP-OH) was tested, and the “activity change, negative = inhibition” value was 1.01%.
With `OC1(c2ccccc2)CCNCC1` the “activity change, negative = inhibition” value was -18.5%.
With `CCCCNc1ccc(C(=O)OCCN(CC)CC)cc1` the “activity change, negative = inhibition” value was -2.47%.
In the case of `Cc1cnc(NS(=O)(=O)c2ccc(N)cc2)nc1`, the “activity change, negative = inhibition” value is reported as 23.8%.
`N#Cc1cc(NC(=O)C(=O)O)c(Cl)c(NC(=O)C(=O)O)c1` was tested, and the “activity change, negative = inhibition” value was 11.6%.
With `O=C(NO)c1ccccc1` the “activity change, negative = inhibition” value was 5.61% [at 115 µM].
For `CO/N=C(\C(=O)O)c1csc(NC(=O)CCl)n1`, the “activity change, negative = inhibition” value was 5.44%.
For `C#Cc1ccc(-c2ccccc2F)cc1`, the Potency was 12 µM (active).
For `Cc1cccc(C)c1NC(=O)c1cc(S(N)(=O)=O)c(Cl)cc1O`, the “activity change, negative = inhibition” value was -16.7%.
In the case of `CN(C)CCCOC1(Cc2ccccc2)CCCCCC1`, the “activity change, negative = inhibition” value is reported as 5.43%.
For `Nc1ccc2c(c1)CN1C(=O)c3ccccc3C1=N2`, the Potency was 4.25 µM (active).
With `O=C(O)c1ccccc1Nc1cc(Cl)ccc1C(=O)O` the “activity change, negative = inhibition” value was 9.02% [at 23.9 µM].
In the case of `CC1(C)S[C@@H]2[C@H](NC(=O)C(c3ccccc3)S(=O)(=O)O)C(=O)N2[C@H]1C(=O)O` (stereo not given in full), the “activity change, negative = inhibition” value is reported as 6.7%.
With `O=C(O)Cn1cnnn1` the “activity change, negative = inhibition” value was 3.21%.
In the case of `CCOC(=O)O[C@]1(C(=O)OCCl)CC[C@H]2[C@@H]3CCC4=CC(=O)C=C[C@]4(C)[C@H]3[C@@H](O)C[C@@]21C`, the “activity change, negative = inhibition” value is reported as 6.25%.
With `O=C(CCCl)NCCc1ccccc1` the “activity change, negative = inhibition” value was 5.19%.
For `CC[N+](CC)(CC)CCOC(=O)C(C1CCCC1)C1CCCC1`, the “activity change, negative = inhibition” value was 0.776%.
With `CCOC(=O)c1ccc(O)c(O)c1` the “activity change, negative = inhibition” value was 110%.

From PubChem BioAssay (NCATS)
% is set by controls: 0 for no effect and ±100 for the full control effect; potency is the fitted concentration of half-maximal effect.
Note: nearly all actives have a fitted effect of over 55% in size.
